This passage reports fold shift results from PubChem BioAssay AID743433 (Vanderbilt Specialized Chemistry Center, 2014).

The structures appear in SMILES notation.

This test concerns the target Metabotropic glutamate receptor 2 (Homo sapiens) (UniProt Q14416). Description: off-target activity check on mGlu2 receptor – cell-based, GIRK thallium flux, agonist curve fold shift, selectivity assay for mGlu8/mGlu7 PAM project, profiling panel (AID 743433). The conditions noted are these: mGlu2/GIRK cells, agonist CRC shift, agonist EC50 fold shift, at 10 µM.

Sequence of Metabotropic glutamate receptor 2 (Homo sapiens) (Q14416 whole entry, looked up): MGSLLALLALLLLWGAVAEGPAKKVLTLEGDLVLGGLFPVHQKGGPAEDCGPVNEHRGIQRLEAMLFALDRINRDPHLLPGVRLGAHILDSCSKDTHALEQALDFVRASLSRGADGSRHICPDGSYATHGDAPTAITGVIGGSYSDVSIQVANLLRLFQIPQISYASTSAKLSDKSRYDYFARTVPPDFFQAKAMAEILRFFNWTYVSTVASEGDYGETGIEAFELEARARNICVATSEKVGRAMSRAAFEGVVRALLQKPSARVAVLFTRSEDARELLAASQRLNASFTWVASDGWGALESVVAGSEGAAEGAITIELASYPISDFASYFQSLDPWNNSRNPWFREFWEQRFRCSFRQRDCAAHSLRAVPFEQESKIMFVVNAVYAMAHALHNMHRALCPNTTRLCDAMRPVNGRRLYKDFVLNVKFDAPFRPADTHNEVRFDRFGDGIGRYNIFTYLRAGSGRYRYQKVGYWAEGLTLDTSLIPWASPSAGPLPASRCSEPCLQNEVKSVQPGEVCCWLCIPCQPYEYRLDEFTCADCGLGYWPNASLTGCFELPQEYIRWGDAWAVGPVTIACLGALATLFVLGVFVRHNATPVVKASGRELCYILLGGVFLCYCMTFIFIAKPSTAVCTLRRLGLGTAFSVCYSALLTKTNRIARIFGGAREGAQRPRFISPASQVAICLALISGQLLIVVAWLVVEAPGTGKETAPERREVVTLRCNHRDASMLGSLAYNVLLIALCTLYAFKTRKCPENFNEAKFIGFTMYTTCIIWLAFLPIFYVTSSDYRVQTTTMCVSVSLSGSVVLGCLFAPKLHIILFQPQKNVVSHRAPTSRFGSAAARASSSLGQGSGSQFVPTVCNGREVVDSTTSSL

Consider `COC(=O)c1ccc(-n2c(C)cc(C(=O)CSc3ccc(NC(C)=O)cc3)c2C)cc1`, for which the fold shift was 1.
